Screens: PubChem BioAssay, National Center for Advancing Translational Sciences (NCATS)
HP1b chromo inh – HTS for Inhibitors of HP1-beta Chromodomain Interactions with Methylated Histone Tails. AID 540317, 2011. Chromobox protein homolog 1 (Homo sapiens), P83916. Potency, µM (doses to about 114 µM), for inactives: at the highest dose activity change, negative = inhibition, most hits filed as inhibitors. 0.56% of 390,000 active. AlphaScreen HP1-beta / biotin-H3K9me3 peptide binding; also: nearly all actives have a fitted effect of over 70% in size
Target sequence (P83916 whole entry, looked up): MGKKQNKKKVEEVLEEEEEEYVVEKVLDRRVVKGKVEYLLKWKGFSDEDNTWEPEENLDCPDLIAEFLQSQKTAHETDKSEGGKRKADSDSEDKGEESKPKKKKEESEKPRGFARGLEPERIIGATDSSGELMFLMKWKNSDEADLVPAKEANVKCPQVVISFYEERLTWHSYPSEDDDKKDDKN
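AlphaScreen: HP1-beta (50 nM) preformed 30 min with biotin-H3(1-18)K9me3 peptide (50 nM) in PBS pH 7.4, 0.01% Tween-20. Compound added for 30 min at RT, then streptavidin donor/nickel chelate acceptor beads (10 ug/mL) for 30 min.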
G9a block – qHTS Assay for Inhibitors of Histone Lysine Methyltransferase G9a | 8.8% of 350,000 active | Potency, µM (doses to about 102 µM), without a hit: top-dose activity, negative = inhibition, most hits filed as inhibitors | G9a H3K9 monomethylation, AlphaScreen, 2 h; also: % is scaled to controls: 0 for no effect and ±100 for the full control effect; nearly all actives have a fitted effect of over 75% in size
Target sequence (Q96KQ7 913-1193 limits assumed): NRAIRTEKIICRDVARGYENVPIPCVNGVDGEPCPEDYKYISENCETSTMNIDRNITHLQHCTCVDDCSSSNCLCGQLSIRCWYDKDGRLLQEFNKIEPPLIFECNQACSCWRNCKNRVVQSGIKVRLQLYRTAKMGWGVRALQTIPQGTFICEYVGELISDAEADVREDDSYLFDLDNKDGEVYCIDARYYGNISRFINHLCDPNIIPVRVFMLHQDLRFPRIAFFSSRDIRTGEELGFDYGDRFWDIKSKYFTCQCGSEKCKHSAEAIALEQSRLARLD
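Enzyme 20 nM + cpd, 15 min RT; add b-H3K9 pep 500 nM / SAM 20 uM; 2 h RT; anti-H3K9me1 Ab 0.5 ug/mL + SA donor / anti-rabbit acceptor beads 20 ug/mL each, 10 min; AlphaScreen read.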
JMJD2A Tudor inh – qHTS Assay for Inhibitors of JMJD2A-Tudor Domain; Lysine-specific demethylase 4A (Homo sapiens), O75164; AlphaScreen JMJD2A-Tudor / H3K4me3 peptide binding; Potency, µM (doses to about 114 µM), inactives show at the highest dose activity change, negative = inhibition, usual class: inhibitors; 4.4% of 390,000 active; AID 504339, 2011; also: % is scaled to controls: 0 for no effect and ±100 for the full control effect; nearly all actives have a fitted effect of over 50% in size
BAZ2B inh – qHTS Assay for Inhibitors of BAZ2B; Bromodomain adjacent to zinc finger domain protein 2B (Homo sapiens), Q9UIF8; AlphaScreen BAZ2B-H3K14Ac peptide displacement; Potency, µM (top dose mostly 114 µM), for the others: top-dose activity change, negative = inhibition, hits mostly inhibitors; 4.4% of 360,000 active; also: % is scaled to controls: 0 for no effect and ±100 for the full control effect; nearly all actives have a fitted effect of over 60% in size
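AlphaScreen displacement: compounds (up to 110uM) incubated 30 min at room temperature with a preformed 50 nM BAZ2B/50 nM biotinylated H3K14Ac peptide complex in PBS pH 7.4 with Tween-20. Donor and acceptor beads at 10 ug/mL final added, 20 min light-protected before reading.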
Sfp PPTase inh – qHTS Assay for Inhibitors of Bacillus subtilis Sfp phosphopantetheinyl transferase (PPTase). Potency, µM, inactives show largest response in the series, negative = inhibition, actives largely listed as inhibitors. 3.5% of 310,000 active. 4'-phosphopantetheinyl transferase ffp (Bacillus subtilis), Q9F4F7. Biochemical Sfp PPTase activity, qHTS;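 also: the enzyme is Sfp with the accession as filed and its product quenches rhodamine fluorescence; 0% = enzyme reaction without inhibitor and -100% = no enzyme wells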
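Sfp 15 nM + cpd, 15 min RT; start w/ rhodamine-CoA 5 uM, BHQ-2-YbbR 12.5 uM (final); 50 mM Hepes pH 7.6, 10 mM MgCl2, 0.01% NP-40, 0.01% BSA; read 525/598 nm at 0 and 30 min.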
Starred values were filed as active, the others as inactive; ? = inconclusive; . = no result given; [ ] = dose if it differs, or a comment. Most compounds without a hit are left out; they make up all but 12% or so of the library. Calls follow the shape of the dose curve; as a rule, active = well fitted curve in the direction sought with a large enough effect; inconclusive = small, poorly fitted or top-dose-only effect, or another doubt; inactive = no such curve, though single readings can be large; an effect the other way counts as inactive or inconclusive. Potency is read from the fitted curve at half-maximal effect.

SMILES | HP1b chromo inh | G9a block | JMJD2A Tudor inh | BAZ2B inh | Sfp PPTase inh
CCOC(=O)CCCCC(=O)c1[nH]c(=O)[nH]c1C[n+]1ccccc1 | . | ? | . | -8% | 13%
CC1CC=CC2C1C(=O)N(Cc1ccccc1)C2c1ccc2ccccc2c1Br (stereo not drawn) | 21% | . | -6% | . | ?
CC1=CC(=Nc2c(C)n(C)n(-c3ccccc3)c2=O)C=C(C)C1=O | ? | 40µM* | -27% | -71% | 79µM*
CC(CN(C)C)C(C)(O)Cc1ccc(Cl)cc1 (stereo not drawn) | . | 21%[59 µM] | . | . | -1%
COC(=O)[C@H]1[C@@H]2C[C@@H]3c4[nH]c5ccccc5c4CCN3C[C@H]2CC[C@H]1O | . | . | . | . | 7%
CCN1CCSc2ccc(C(=O)Nc3ccc(NC(C)=O)cc3)cc21 | 16% | 50µM* | -24% | -10% | -8%
Cc1cn(C2OC(COC(=O)c3ccccc3)C(OC(=O)c3ccccc3)C2OC(=O)c2ccccc2)c(=O)[nH]c1=O (stereo not drawn) | 11% | 16%[59 µM] | -28% | -4% | -10%
C/C(=C\c1cc2ccccc2o1)C1Nc2cccc3cccc(c23)N1 | ? | -3%[0.501 µM] | ? | -27% | .
CCC(C)c1ccc(NC(=O)c2cccnc2)cc1 (stereo not drawn) | 14% | 17%[12.7 µM] | -11% | -7% | -15%
Cc1cccc2sc(NC(=O)C3CCN(S(=O)(=O)c4cc([N+](=O)[O-])ccc4Cl)CC3)nc12 | ? | 7.9µM* | 14µM* | ? | -11%
COC(=O)N1CC=CC1(C)C(=O)O (stereo not drawn) | . | . | . | . | 20%
CCCN(CCC)C(=O)Cn1c(=O)n(-c2cccc(OC)c2)c(=O)c2c(C)c(C(=O)N(C)C)sc21 | 26% | 3%[59 µM] | -11% | 0% | .
COc1ccc(-c2oc3cccnc3c2C#CCO)cc1 | 28% | 50µM* | -7% | -3% | 6%
COc1ccccc1CNC(=O)CSc1ccsc1[N+](=O)[O-] | 55% | 50µM* | -26% | ? | -6%
CCOc1ccc(NC(=O)CN2C(=O)C(c3ccc(Cl)cc3)=NC2(C)C)cc1 | 40% | 7%[59 µM] | -6% | 2% | .
Nc1nc(CN2CCOCC2)cs1 | -6% | 24%[12.7 µM] | 22µM* | 1% | -13%
Cc1ccc(C(=O)/C=C/c2ccc(-c3ccc(C)cc3)o2)cc1 | -25% | ? | 79µM* | -34% | 8.9µM*
Cc1cccc(C2c3[nH]c4ccccc4c3CCN2C(=O)Cc2nc(-c3ccccc3)n[nH]2)n1 (stereo not drawn) | -3% | ? | ? | -37% | 16%
COc1ccc(-c2csc(NC(=O)CC(NC(C)=O)c3ccccc3)n2)cc1OC (stereo not drawn) | 26% | 25µM* | -21% | 79µM* | 27%
NNC(=O)c1csc(-c2cccc(C(F)(F)F)c2)n1 | 46% | 17%[12.7 µM] | -8% | -2% | 15%
CC(C)CC(=O)NC(=S)Nc1ccc(S(=O)(=O)N2CCCC2)cc1 | -10% | 14µM* | -20%[11.4 µM] | -15% | 11%
C[C@@H]1CN([C@@H](C)CO)C(=O)c2cc(NC(=O)CCN3CCOCC3)ccc2O[C@@H]1CN(C)C(=O)Nc1ccccc1 | 17% | . | -18% | . | .
CC(=O)Nc1cc2c(cc1[N+](=O)[O-])-c1ccccc1C2=NO | 7% | . | -24% | . | .
CO/N=C(/C(=O)N[C@@H]1C(=O)N2C(C(=O)O)=C(C[n+]3ccc(N)n3CCO)CS[C@H]12)c1csc(N)n1 | . | 0%[12.7 µM] | . | . | ?
Cn1c(=O)c2[nH]c(C=Cc3ccc4c(c3)OCO4)nc2n(C)c1=O | 38% | . | -6% | . | .
SMILES | HP1b chromo inh | G9a block | JMJD2A Tudor inh | BAZ2B inh | Sfp PPTase inh
COc1ccc(CCNC(=O)CSc2ccc(-c3ccco3)nn2)cc1 | 16% | -51% | -26% | ? | -61%
CC(=O)c1ccc(C#CC(C)(C)O)s1 | 36% | 13µM* | -21% | -4% | 3%
Cc1cccc(N(C(=O)CS(=O)CC(=O)Nc2ccc3c(c2)OCO3)C(C)C(=O)NC2CCCC2)c1C (stereo not drawn) | 23% | 56µM* | -5% | -28% | -14%
N#Cc1c(-c2ccc(Cl)cc2)cc(-c2ccccc2)nc1SCC(=O)O | 46% | ? | -26% | 56µM* | -14%
C=CCc1cccc2cc(C(=O)Nc3ccccc3C(=O)O)c(=O)oc12 | 4% | 13µM* | -35% | 50µM* | -5%
O=S(=O)(NCCc1cn(S(=O)(=O)c2ccccc2)c2ccccc12)c1ccccc1 | 0% | . | 50µM* | . | .
Cc1ccccc1C(=O)N1CCC(C(=O)N(C)CC(=O)Nc2cccc(F)c2)CC1 | 32% | 33% | 2% | -2% | 14%
Cc1onc(-c2ccccc2)c1C(=O)NC(=S)NNC(=O)c1cc(-c2ccc(F)cc2)n[nH]1 | 12% | 50µM* | -18% | -6% | 21%
Fc1ccccc1CN1CCN(c2ncccn2)CC1 | -31% | 22µM* | 6.3µM* | ? | -23%
COC(=O)CN1C(=S)N(c2ccc(Cl)cc2)C(=O)C1CC(=O)Nc1ccc(F)cc1 (stereo not drawn) | 14% | 50µM* | -23% | 3% | -7%
Clc1ccc(/C=N/c2c(-c3ccco3)nc3ccccn23)cc1 | ? | ? | 45µM* | ? | -27%
CCC1(C)NC(c2ccc3c(c2)OCO3)=CC(c2ccccc2O)N1 (stereo not drawn) | 4%[57 µM] | . | -4%[57.1 µM] | . | .
COC(=O)c1ccccc1NC(=O)c1ccccc1SC | 40% | 8.9µM* | 26% | 62% | ?
N#CCc1ccc(C(=O)c2ccccc2F)s1 | 15% | ? | -12% | 50µM* | -10%
Cc1ccc(NC(=O)CN2C(=O)S/C(=C\c3cccn3-c3cccc(C(=O)O)c3)C2=O)c(C)c1 | 50µM* | ? | 22µM* | 40µM* | 50µM*
COc1cc(C(=O)N2CCC(N3CCCCCC3)CC2)cc(OC)c1OC | ? | . | 7.1µM* | . | .
CCCC(=O)Nc1ccc(C(=O)NNC(=S)NC(=O)c2cccs2)cc1 | 29% | 5%[0.0925 µM] | -24% | 1% | 7%
COc1cccc(CN2CCN(Cc3cccc(Br)c3)CC2)c1OC | 22µM* | ? | 3.2µM* | 20µM* | -28%
